Test results from PubChem BioAssay AID493191 (Broad Institute, 2011).
Screen size: about 1,300 compounds; about 330 (25%) were called active. The rule behind the calls is not given here. These entries were drawn from the full list. Entries with a potency or affinity are not part of this list.

Assay: MALME3 melanoma cell viability loss, dose response, orthogonal assay for MITF inhibitor project, CellTiter-Glo, cherry-picked (AID 493191)
Conditions: CellTiter-Glo luminescence, 24 h; series mostly up to 35 µM

| SMILES | outcome |
| --- | --- |
| COc1ccc(CNC(=O)CN2C(=O)C3C4C=CC(C4)C3C2=O)cc1 (stereo unspecified) | inactive |
| CC(C)(C)c1ccc(-c2cc(N)n[nH]2)cc1 | inactive |
| COCCn1c(C)cc(C(=O)CSc2nnc(C)s2)c1C | inactive |
| COc1ccc(CCC(=O)N2CCc3ccccc32)cc1 | inactive |
| O=C(CCl)N1c2ccccc2CCc2ccccc21 | inactive |
| CC(=O)c1sc(N/N=C\c2ccc(N(C)C)cc2)nc1C | inactive |
| COc1cccc(C(=O)Nc2ccc3c(cc2=O)[C@@H](NC(C)=O)CCc2cc(OC)c(OC)c(OC)c2-3)c1 | inactive |
| O=C1c2ccccc2C(=O)N1CCOc1ccccc1 | inactive |
| O=C(/C=C/c1cccc([N+](=O)[O-])c1)n1cnc2ccccc21 | inactive |
| Cc1nc2ccccn2c1C(=O)/C=C/c1cccc([N+](=O)[O-])c1 | inactive |
| CCOC(=O)C(=Cc1ccc(-n2ccnc2)cc1)C(=O)OCC | inactive |
| Cc1ccc(-n2ncc3c(SCC(N)=O)ncnc32)cc1C | inactive |
| CC(=O)c1ccc(Sc2nnnn2-c2ccccc2)c([N+](=O)[O-])c1 | inactive |
| CCOc1ccc2cc(C#N)c(SCC(=O)OC)nc2c1 | inactive |
| Cc1cc(C)cc(NS(=O)(=O)c2ccc3c(c2)c(=O)n(C)c(=O)n3C)c1 | inactive |
| N#Cc1cnn2cc(CCN3CCOCC3)c(-c3ccc(F)cc3)nc12 | inactive |
| Cc1cc(Cl)ccc1OCCCC(=O)N1CCOCC1 | inactive |
| O=C(CCCc1ccccc1)N1CCN(C2CCCCC2)CC1 | inactive |
| O=C(Cn1nnc(-c2ccccc2Cl)n1)N1CCCCC1 | inactive |
| Cc1ccc(C(=O)c2cccc(N)c2)cc1C | inactive |
| CC(C)(C)c1ccc(C(=O)N2CCCCCC2=O)cc1 | inactive |
| O=C(CSCc1c(F)cccc1F)Nc1ccccc1 | inactive |

| SMILES | outcome |
| --- | --- |
| CC(C)(C)OC(=O)N1CCN(C(=O)c2nc[nH]c2C(=O)N2CCN(c3ccccc3)CC2)CC1 | inactive |
| Cc1ccsc1C(=O)OCC(=O)Nc1sccc1C(N)=O | inactive |
| CCCCC(=O)N/C(N)=N/c1nc2ccccc2o1 | inactive |
| Cc1c(Cl)c([N+](=O)[O-])nn1Cc1ccc(C(=O)N/N=C\c2cc(Cl)ccc2O)o1 | inactive |
| O=C(c1ccc([N+](=O)[O-])s1)N1CCN(c2ccccn2)CC1 | inactive |
| O=C(N/N=C/c1ccccn1)c1cc([N+](=O)[O-])cc([N+](=O)[O-])c1 | inactive |
| O=C(O)c1cc2ccccc2c(N=Nc2cccnc2)c1O | inactive |
| CN(C)S(=O)(=O)c1cccc(NC(=O)CSc2nc3c(cc2C#N)C(=O)CC(C)(C)C3)c1 | inactive |
| O=C(c1nnsc1S(=O)(=O)c1ccc(Cl)cc1)N1CCOCC1 | inactive |
| Nc1ccc(-c2nc3ccc(C(=O)O)cc3s2)cc1 | inactive |
| OCC1CCCC(n2cnc3c(=S)nc[nH]c32)O1 (stereo unspecified) | inactive |
| Cc1cccc(/C=C2/Sc3ccc(C(=O)NCCN4CCCC4)cc3NC2=O)c1 | inactive |
| CCN1CCN(CCCNC(=O)c2ccc3c(Cl)c4c(nc3c2)CCCC4)CC1 | inactive |
| CCN1CCCC1CNC(=O)c1ccc2c(c1)NC(=O)/C(=C\c1ccc(OC)c(OC)c1)S2 (stereo unspecified) | inactive |
| COc1cccc(/C=C2/Sc3ccc(C(=O)NCCN4CCCC4)cc3NC2=O)c1 | inactive |
| CCCC1=Nc2cc(C(=O)NCCN3CCCC3)ccc2Sc2ccccc21 | inactive |
| CCNc1nc(N)c(C(=O)c2ccc(Cl)s2)s1 | inactive |
| CSc1nc(N)n2nc(-c3ccc(Cl)cc3)cc2n1 | inactive |
| CC(C)CC(=O)/C=C/n1c(=S)oc2ccccc21 | inactive |
| CN(c1cccc(NC(=O)COc2ccc(Cl)cc2Cl)c1)S(C)(=O)=O | inactive |
| O=C(CC(=O)c1ccccc1)Nc1ccccn1 | inactive |
| CC(=O)Nc1ccc(S(=O)(=O)N2CCn3cccc3C2C)cc1 (stereo unspecified) | inactive |

| SMILES | outcome |
| --- | --- |
| CC(=O)Nc1cccc2c1Cc1ccccc1-2 | inactive |
| c1ccc(-c2cn3nc4c(nc3n2)CCCC4)cc1 | inactive |
| O=S1(=O)CCC(NC(=S)SCc2ccccc2Br)C1 (stereo unspecified) | inactive |
| COc1cccc(-c2nnc3sc(-c4cccs4)nn23)c1 | inactive |
| COCC(C)Nc1ncnc2c1cnn2-c1ccc(Cl)cc1 (stereo unspecified) | inactive |
| Nc1ccccc1SC1CC(=O)N(c2ccc3c(c2)OCCO3)C1=O (stereo unspecified) | inactive |
| Cc1ccc2nc(NC(=O)c3ccc(Br)o3)sc2c1 | inactive |
| COC(=O)CSC1=C(C#N)C(=O)NC(c2ccccc2)S1 (stereo unspecified) | inactive |
| Cc1ccc(OCCNCc2ccccc2)c(C)c1 | inactive |
| CC(C)(C)c1ccc(OCCn2ccccc2=O)cc1 | inactive |
| NC(=O)c1cc([N+](=O)[O-])ccc1NCc1ccc(N)cc1 | inactive |
| Cc1ccc2nc3cc([N+](=O)[O-])cc([N+](=O)[O-])c3cc2c1 | inactive |
| CC(=O)N/C(N)=N/c1nc2cc(C)ccc2o1 | inactive |
| Cc1ccc(NC(=O)c2cnc3ccccc3n2)cc1C | inactive |
| CCn1nccc1C(=O)Nc1ccc(C)c(C)c1 | inactive |
| CC(C)=CCc1c(O)ccc2c1OC(c1ccc(O)c(O)c1)CC2=O (stereo unspecified) | inactive |
| Cc1c(OCC(=O)NC2CC(C)(C)NC(C)(C)C2)ccc2c1oc(=O)c1ccccc12 | inactive |
| COc1cc(SC)ccc1C(=O)NCCOc1ccccc1Cl | inactive |
| CC1CCN(CC2C(=O)O[C@@H]3C[C@@]4(C)CCC[C@H](C)C4=C[C@H]23)CC(C)(C)C1 (stereo partly specified) | inactive |
| CCOc1ccccc1NC(=O)C(=O)N/N=C/c1cc(Br)ccc1O | inactive |
| COc1ccc(C(=O)N/N=C/c2cc(Br)ccc2O)cc1OC | inactive |
| COc1ccc(CCn2c(=S)[nH]c3cc(C(=O)NCc4ccco4)ccc3c2=O)cc1OC | inactive |
